The list shows a part of the results. The hit rate among all sequences tested is not known here.
B1: VH:VL chains; a variant is named by its letters at X, in order (parent)
chain 1: QVQLVQSGAEVKKPGASVKVSCKASGYTFTDYXMHWVRQAPGQGLEWMGXVNPNXXXTTYNQKFEGRVTMTTDTSTSTAYMELRSLRSDDTAVYYCARXNXLDXWGQGTTVTVSS
chain 2: DIQMTQSPSSLSASVGDRVTITCSVSSSVSSIYLHWYQQKPGKAPKLLIYSTSNLASGVPSRFSGSGSGTDFTLTISSLQPEDFATYYCQVYSGYPLTFGGGTKVEIK

Variants of: B1
Experiment: yeast display scFab, FACS + sequencing
Conditions: with MET
How it was run: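 Round-3 sorted and input populations from a heavy-chain CDR mutant scFab yeast library were deep sequenced in two replicates. Sorting used FACS on cells labelled for 3 h at room temperature with 1 nM HGFR-Fc and anti-Myc in PBSB with 1% milk, keeping the top 50% antigen-positive cells. Any sequence seen in both antigen-positive samples was called a binder, while one seen only in the input was called a non-binder.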

Row | Variant | antigen binding call
1 | VTTKSAVA | no binding
2 | DRRKAFSA | no binding
3 | VEEEGDAA | no binding
4 | VAGGDDVA | no binding
5 | VEGTGDWD | no binding
6 | VRAGADVV | no binding
7 | YRGRGFVV | binds
8 | VRGRGFVV | binds
9 | VRARGFVV | binds
10 | YRGKGYVV | binds
11 | VATKGFVV | no binding
12 | VRGKAFVV | no binding
13 | FEKEADAF | no binding
14 | ATTGSASF | no binding
15 | DAETAAAA | no binding
16 | STGTGSGA | no binding
17 | SRGRGVGA | no binding
18 | SRGRGAVS | binds
19 | SRGRGAWS | binds
20 | SRGRDAWA | no binding
21 | SRGRGAWA | binds
22 | DAGRGAVS | no binding
23 | SRGRGSGA | binds
24 | VETGNDLV | no binding

Row | Variant | antigen binding call
25 | STGTGYVF | no binding
26 | AAKEGALV | no binding
27 | AKGRADVY | no binding
28 | YARETAGV | no binding
29 | YKRGDDLV | no binding
30 | DRRGDDGA | no binding
31 | YRRGDDGD | binds
32 | YTEGDDGD | no binding
33 | YRGRDDGD | binds
34 | YKRGDDGD | binds
35 | VRGRDDGV | no binding
36 | DRAGDDGD | no binding
37 | DRGRDDVD | no binding
38 | AEGGTDVV | no binding
39 | SREAADAV | no binding
40 | VKATAVAV | no binding
41 | VKERGDAV | no binding
42 | VKTGGAVV | binds
43 | VKGRSDGV | binds
44 | VKAGGAGS chain 1 G44D | no binding
45 | VKGRADGV | no binding
46 | SKGRSDGV | no binding
47 | VKARGSGV | binds
48 | VEGGGSGV | no binding

Row | Variant | antigen binding call
49 | VKARGAGS | binds
50 | VKEGGAVV | no binding
51 | VGARNSGV | no binding
52 | VKTGGSWV | no binding
53 | VAARGFGS | no binding
54 | SEGTGSSV | no binding
55 | DGGKNAGV | no binding
56 | DTGTGDAA | no binding
57 | YKTGDDGV | no binding
58 | VKGESAGV | no binding
59 | YKGEGDGV | no binding
60 | YKTKSDGV | no binding
61 | YKKRGAGV | binds
62 | YKARGAGV | binds
63 | YEKETAGV | no binding
64 | VKARSAGV | no binding
65 | YKTGGAGV | binds
66 | DKAGGAGV | no binding
67 | YKTGGDGV | no binding
68 | VKARGAGV | binds
69 | FEAESYGV | no binding
70 | FKAGSSGV | no binding
71 | FKATTSGA | no binding
72 | FKARGSGV | binds

Row | Variant | antigen binding call
73 | VAGTDAGA | no binding
74 | SREGGFAA | no binding
75 | YRRRGDAA | binds
76 | YRRGSFAA | binds
77 | YRRRGVAA | binds
78 | SRKGGDAA | no binding
79 | YRRRGYAA | binds
80 | VGGGASGV | no binding
81 | FTGRAYGF | no binding
82 | VAGRSDLV chain 1 R67H | no binding
83 | DAKEGAGD | no binding
84 | VTGEDDWD | no binding
85 | VGGGNAGD | no binding
86 | YRRRGAAA | binds
87 | YRRRGYVA | binds
88 | YRRRGFAA | binds
89 | YRRRGAVA | binds
90 | YREGGFAA | no binding
91 | VRAGADVY | no binding
92 | YGETGDSV | no binding
93 | FTETGFGA | no binding
94 | YRRRGFVA | binds
95 | VRERGSAD | binds
96 | YRERGSAD | binds

Row | Variant | antigen binding call
97 | FRERGSAD | binds
98 | YAEGDAAD | no binding
99 | YRERGAAD | binds
100 | YRERDSAD | no binding
101 | VEGTSDVV | no binding
102 | DTTGSAVA | no binding
103 | YKGGGAGA | binds
104 | YEGGGDGA | no binding
105 | FKGGGFGA | no binding
106 | YKGGGYGA | binds
107 | YTGATAGA | no binding
108 | VKGGGFGA | no binding
109 | YKGEADGA | no binding
110 | YKGGSAGA | binds
111 | VKGGGYGA | no binding
112 | YRRRGSGF | binds
113 | YRRRGAGF | binds
114 | YRRRGAWF | binds
115 | YRTRGSGF | binds
116 | FTKASYVY | no binding
117 | VEARGDWV | no binding
118 | STRKSYAA | no binding
119 | STKAASWV | no binding
120 | FRERGYGA | no binding

Row | Variant | antigen binding call
121 | STGTGALA | no binding
122 | FRERGALA | binds
123 | YRERGALA | binds
124 | FTGGDALA | binds
125 | FRERGDGA | no binding
126 | VTGGDALA | no binding
127 | YRERNAAA | no binding
128 | YRERGAAA | binds
129 | SGRGNSVD | no binding
130 | VEEEGDVA | no binding
131 | STEEGDWV | no binding
132 | AEGTNAGD | no binding
133 | VETGNDAV | no binding
134 | FRERNAAA | no binding
135 | FRERGAAA | binds
136 | YRERGSAA | binds
137 | FRGRGALA | binds
138 | FEEGTDWY | no binding
139 | DGGKNDAV | no binding
140 | DRAGDAGY | no binding
141 | YGETGFGS | no binding
142 | YRAGGFGS | binds
143 | YRARSFGD | no binding
144 | SRARDFGY | no binding

Row | Variant | antigen binding call
145 | YRARSFGS | binds
146 | YAAGSFGY | no binding
147 | YRAGGAGY | binds
148 | YRAGGFGY | binds
149 | SEARSSGF | no binding
150 | YATEAFSD | no binding
151 | YAKGDDAS | no binding
152 | DEGGGDGA | no binding
153 | DAGKSDWY | no binding
154 | YAEESDVA | no binding
155 | DTGTGALV | no binding
156 | YRAGGYGY | binds
157 | YRARGAGY | binds
158 | YRARGYVY | no binding
159 | YRARGSGY | binds
160 | YRAGGVGS | binds
161 | DTKAADWY | no binding
162 | VKEGGDVV | no binding
163 | YERESAAV | no binding
164 | YKGKDSSV | binds
165 | YGRTSAAV | no binding
166 | VEGTSSSV | no binding
167 | YKRESSSV | binds
168 | YAGKDDWV | no binding

Row | Variant | antigen binding call
169 | YKRESAAV | binds
170 | FEGGTDVV | no binding
171 | YKGRGYGF | no binding
172 | YKGRGAAF | binds
173 | YKGRGAGF | binds
174 | YKGRGSAF | binds
175 | DAGRSDLV chain 1 R67H | no binding
176 | SAGEGDVY | no binding
177 | FAKEGFWD | no binding
178 | VETEGSGV | no binding
179 | VRTRSSGV | binds
180 | VRTADVGV | no binding
181 | VRTRGSGV | binds
182 | VRERGDGV | no binding
183 | VETRSSSV | no binding
184 | DGGTNAGD | no binding
185 | YREKGSSV | binds
186 | YTTGGSSA | no binding
187 | DATGGSSV | no binding
188 | DREEGSSA | no binding
189 | YREKGSSA | binds
190 | YTEKGVGV | no binding
191 | YRTGGSSV | binds
192 | VAEKGSSA | no binding

Row | Variant | antigen binding call
193 | DTKRTAVA | no binding
194 | ATTKSAGD | no binding
195 | DARGGFGV | no binding
196 | YRRGSVGV | no binding
197 | DREEGVGV | no binding
198 | YRRGGAGV | binds
199 | YRGKDVGV | binds
200 | YRRGGVGV | binds
201 | YRRGGFGV | binds
202 | VEGGGDVV | no binding
203 | SEEEGASV | no binding
204 | YKARGAWD | binds
205 | YAARGAWD | no binding
206 | YKAGGAWD | binds
207 | YKGRGSLY | binds
208 | YKARGSLY | binds
209 | SKERGSLV | no binding
210 | YKGRGALY | binds
211 | DKEGGSLV | no binding
212 | YKGRAALY | no binding
213 | YKARGSLV | binds

From the emibetuzumab library of Makowski et al. (2022)
